The source of these data is PubChem BioAssay.

Activity calls are given as the source filed them.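 Rule for the calls, unless noted: active = inhibition of the reporter signal at or above 50%; inactive = inhibition below 50%.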 Where a SMILES comes first, the peptide text is derived from it.

Assay [1] can be described thus: inhibitors of TNFa-induced NFkB p65 translocation, primary screen, imaging, HUVEC, MLSMR starter and 10KST1 sets (AID 438;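 active = inhibition above 20% together with a positive visual image hit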;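 note: compound added about 3h40 before a 20 min TNFalpha stimulation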;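 for inhibition: signal is the nuclear over cytoplasmic p65 intensity ratio per well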). To be noted: HUVEC TNFa-induced p65 nuclear translocation; cell count: measured here: nuclei count (cytotoxicity indicator), at 2.08 µM; inhibition: at 2 µM, stronger effect = higher value, 0% TNFa-plus-vehicle, 100% no-TNFa wells.
Assay [2] can be described thus: reduction of polyQ htt aggregates in cells – imaging, exon1htt(103Q)mCFP cells, high-content imaging, primary screen (AID 483;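 active = visual image review flags a hit and inhibition of aggregation exceeds 20%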;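 note: compound exposure lasted 3 days before fixation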;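 for nuclei count: percent of the per-plate median nuclei count of sample wells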). To be noted: exon1htt(103Q)mCFP cell line, aggregate imaging, at 2 µM; inhibition of aggregation: stronger effect = higher value; nuclei count: measured here: cell count, toxicity.
Assay [3] in a line: endothelial E-selectin expression blockers – imaging, HUVEC, immunofluorescence, MLSMR starter and 10KST1 sets, primary screen (AID 487;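 active = visually confirmed hit in the image check and inhibition above 20%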;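 for inhibition: signal is fraction of cell area covered by stained E-selectin grains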;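 for nuclei count: 100% = median nuclei count of all wells on the same plate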). To be noted: HUVEC TNFalpha-induced E-selectin immunofluorescence imaging, at 2 µM; inhibition: stronger effect = higher value; nuclei count: measured here: cell number, toxicity.
Assay [4] deals with Voltage-gated potassium channel subunit beta-2 (Rattus norvegicus) (UniProt P62483). Nature of the assay: inhibitors of rat Kvbeta2 reductase activity – biochemical, NADPH fluorescence, primary screen (AID 622;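 active = fluorescence slope higher than the sample average by over 3 SD, cut at about -0.22 in these data, passing the limit was not always enough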;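 note: slope of raw intensity against log time taken from 70 to 1610 s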). To be noted: recombinant KvBeta, 4-cyanobenzaldehyde reduction, at 10 µM, stronger effect = higher value.
Assay [5] has the same target. Briefly: enhancers of rat Kvbeta2 NADPH turnover – biochemical, NADPH fluorescence, primary screen (AID 623;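 active = NADPH fluorescence slope more negative than the mean of all samples by about 3 SD, 99.7% confidence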;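 note: fluorescence intensity change per second fitted from 20 to 320 s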). Particulars: Recombinant KvBeta, NADPH fluorescence decrease slope, 10 min; at 10 µM; stronger effect = lower value.
The target in assay [6] is Alpha-2C adrenergic receptor (Homo sapiens) (UniProt P18825). Nature of the assay: compounds altering alpha2C-coupled GIRK flux – cell-based, HEK293 alpha2C/GIRK1/2, thallium flux, primary screen (AID 624;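 active = fluorescence slope after compound addition differing from the mean of all screened samples at 99.7% confidence, in either direction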;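 note: slope of fluorescence ratio to pre-addition baseline per second over 15 to 24 s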). Particulars: thallium flux BTC fluorescence, at 10 µM, actives lie on both sides.
Assay [7] is described as follows: blockers of RIG-like receptor reporter activation – cell-based, Sendai virus stimulus, luciferase, 10K MLSCN set, TLR/RLR signaling modifier project, primary screen (AID 602276;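 active = inhibition at or above 50% at 10 µM; inactive = inhibition below 50%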;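 note: firefly luciferase from ISG56 promoter only with Renilla not read in this screen; 0% = Sendai virus plus DMSO and 100% = medium plus DMSO without virus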). Particulars: HEK293 RL24 IRF3 luciferase reporter, at 10 µM, stronger effect = higher value. In general terms: In a reporter assay the amount or activity of a reporter protein is the signal.
The nature of assay [8]: TLR3 IRF3 reporter activation blockers – cell-based, poly I:C stimulus, luciferase, 10K MLSCN set, primary screen (AID 602277). To be noted: HEK293-TLR3 RL24 IRF3 luciferase reporter, at 10 µM, stronger effect = higher value.

Sequence of Alpha-2C adrenergic receptor (Homo sapiens) (P18825 whole entry, looked up): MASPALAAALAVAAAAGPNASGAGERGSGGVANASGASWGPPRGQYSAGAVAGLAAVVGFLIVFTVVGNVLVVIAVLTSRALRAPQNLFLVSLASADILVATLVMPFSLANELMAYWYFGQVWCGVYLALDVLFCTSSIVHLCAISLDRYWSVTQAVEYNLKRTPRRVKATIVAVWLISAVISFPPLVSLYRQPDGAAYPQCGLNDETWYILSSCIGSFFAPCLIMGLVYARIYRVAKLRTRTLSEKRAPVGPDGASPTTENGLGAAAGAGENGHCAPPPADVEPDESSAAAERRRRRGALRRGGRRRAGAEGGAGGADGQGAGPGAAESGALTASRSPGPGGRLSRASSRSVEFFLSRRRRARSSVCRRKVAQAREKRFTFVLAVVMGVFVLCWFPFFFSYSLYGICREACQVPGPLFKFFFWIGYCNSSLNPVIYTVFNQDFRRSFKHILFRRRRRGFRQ
Sequence of Voltage-gated potassium channel subunit beta-2 (Rattus norvegicus) (P62483 whole entry, looked up): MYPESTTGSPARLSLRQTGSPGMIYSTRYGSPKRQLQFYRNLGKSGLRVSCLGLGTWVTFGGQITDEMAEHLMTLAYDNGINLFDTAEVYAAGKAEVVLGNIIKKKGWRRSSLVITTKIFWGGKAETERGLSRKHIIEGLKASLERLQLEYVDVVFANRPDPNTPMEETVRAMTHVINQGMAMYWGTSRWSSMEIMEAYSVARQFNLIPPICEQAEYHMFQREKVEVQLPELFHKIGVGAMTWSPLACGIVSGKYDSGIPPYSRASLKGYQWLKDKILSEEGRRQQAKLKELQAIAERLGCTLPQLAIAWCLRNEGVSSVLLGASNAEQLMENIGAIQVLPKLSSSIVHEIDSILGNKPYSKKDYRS

`Cc1nc2ccc(CCO)cc2s1`: the cell count in assay [1] turned out to be 419. Also, the inhibition is 8% (inactive) in assay [1], -162% (inactive) in assay [3], 5.43% (inactive) in assay [7] and 4.05% (inactive) in assay [8]. Further, the inhibition of aggregation in assay [2] was 2.9% (inactive). In addition, the figures for the nuclei count in assay [2] and in assay [3] were 93.2% and 112%, respectively. Also, in assay [4], the fluorescence slope was -0.652 (inactive). For the same molecule, the NADPH fluorescence slope in assay [5] was 3.1e-05 (inactive). In assay [6], the slope is 0.00546 (inactive).
For the molecule `CCCC(NC(=O)CNC(=O)C(C)(C)C)C(=O)O` (centres undefined) (HELM PEPTIDE1{[CC(C)(C)C(=O)[*:2]].G.[CCCC(N[*:1])C(=O)O]}$$$$V2.0), the cell count in assay [1] turned out to be 678. For the same molecule, the inhibition was 0.5% (inactive) in assay [1], 63.7% (inactive) in assay [3], 14.8% (inactive) in assay [7] and 11.8% (inactive) in assay [8]. Besides, the inhibition of aggregation in assay [2] is 12.5% (inactive). Also, the figures for the nuclei count in assay [2] and in assay [3] were 104% and 97.4%, respectively. Also, the fluorescence slope in assay [4] was -0.499 (inactive). The NADPH fluorescence slope in assay [5] was -1.3e-05 (inactive). The slope in assay [6] is 0.00543 (inactive).
For the molecule `Cc1ccc(C2c3sc(=O)[nH]c3SC3C(=O)NC(=O)C32)cc1` (centres undefined), the cell count in assay [1] turned out to be 401. In addition, the inhibition in assay [1] was 6.1% (inactive); in assay [3], -18% (inactive); in assay [7] it was 1.16% (inactive); in assay [8], 58.9% (active). Besides, the inhibition of aggregation in assay [2] is 11.3% (inactive). For the same molecule, the nuclei count in assay [2] turned out to be 88.3%; in assay [3], 99.5%. Further, the fluorescence slope in assay [4] was -0.558 (inactive). Further, the NADPH fluorescence slope in assay [5] was -2.2e-05 (inactive). In assay [6], the slope was 0.00486 (inactive).
Consider `COCCn1c(C)cc(C(=O)CSc2nc3ccccc3c(=O)[nH]2)c1C`, for which the cell count in assay [1] worked out at 287. The inhibition in assay [1] is -9.5% (inactive); in assay [3], -22.3% (inactive); in assay [7], -28% (inactive); in assay [8], -89.1% (inactive). The inhibition of aggregation in assay [2] was -2.6% (inactive). In addition, the values for the nuclei count in assay [2] and in assay [3] were 95.3% and 114%, respectively. Moreover, in assay [4], the fluorescence slope is -0.595 (inactive). Moreover, the NADPH fluorescence slope in assay [5] was -3.8e-05 (inactive). In assay [6], the slope was 0.00437 (inactive).
As to `Cc1ccc(-c2nnc3c4ccccc4c(C)nn23)cc1NC(=O)c1ccco1`, in assay [1], the cell count was found to be 641. Further, the inhibition in assay [1] is -11% (inactive); in assay [3] it was -106% (inactive); in assay [7], -0.847% (inactive); in assay [8], -4.54% (inactive). Further, the inhibition of aggregation in assay [2] is 17.5% (inactive). Also, the values for the nuclei count in assay [2] and in assay [3] were 102% and 115%, respectively. For the same molecule, in assay [4], the fluorescence slope is -0.602 (inactive). In addition, in assay [5], the NADPH fluorescence slope was 2.3e-05 (inactive). Further, in assay [6], the slope was 0.00729 (inactive).
Turning to `c1ccc(CN2C3=NCCCN3c3ccccc32)cc1`, the cell count in assay [1] is 361. Also, the inhibition is -4.7% (inactive) in assay [1], -3.7% (inactive) in assay [3], 11.4% (inactive) in assay [7] and 22.1% (inactive) in assay [8]. Moreover, the inhibition of aggregation in assay [2] was -10.1% (inactive). In addition, the nuclei count in assay [2] worked out at 97.9%; in assay [3], 117%. Also, in assay [4], the fluorescence slope is -0.601 (inactive). For the same molecule, the NADPH fluorescence slope in assay [5] was -1.3e-05 (inactive). The slope in assay [6] was 0.00493 (inactive).
In the case of `CCc1nc2sc(C)c(C)c2c(=O)n1CCO`, in assay [1], the cell count was determined as 396. Further, the inhibition in assay [1] was 7.2% (inactive); in assay [3], -64.6% (inactive); in assay [7], 5.69% (inactive); in assay [8] it was 32% (inactive). Also, the inhibition of aggregation in assay [2] is 10.8% (inactive). Besides, the nuclei count worked out at 81.4% in assay [2] and 103% in assay [3]. In addition, the fluorescence slope in assay [4] is -0.422 (inactive). Further, in assay [5], the NADPH fluorescence slope was 1.1e-05 (inactive). Besides, the slope in assay [6] was 0.00292 (inactive).
Turning to `Cc1cccc2sc(NC(=O)CN(C)S(=O)(=O)c3cccs3)nc12`, the cell count in assay [1] was found to be 601. The inhibition in assay [1] was -25.8% (inactive); in assay [3] it was -1.7% (inactive); in assay [7] it was -1.84% (inactive); in assay [8], -8.61% (inactive). Moreover, in assay [2], the inhibition of aggregation is -7% (inactive). The nuclei count in assay [2] amounted to 114%; in assay [3], 103%. Also, in assay [4], the fluorescence slope was -0.432 (inactive). For the same molecule, the NADPH fluorescence slope in assay [5] was 1e-05 (inactive). Besides, in assay [6], the slope was 0.00346 (inactive).
Consider `CCN(CC)CCCNS(=O)(=O)c1ccc(OC)cc1`, for which the cell count in assay [1] came to 460. For the same molecule, the inhibition in assay [1] was 0.5% (inactive); in assay [3], -61.5% (inactive); in assay [7], 13.6% (inactive); in assay [8] it was 27.9% (inactive). Also, the inhibition of aggregation in assay [2] is -18% (inactive). For the same molecule, the values for the nuclei count in assay [2] and in assay [3] were 110% and 134%, respectively. Besides, in assay [4], the fluorescence slope was -0.429 (inactive). In assay [5], the NADPH fluorescence slope was -0.000105 (inactive). The slope in assay [6] was 0.00623 (inactive).
On to `CCn1ncc(Cl)c1C(=O)Nc1ccncc1`, for which, in assay [1], the cell count came to 587. The inhibition in assay [1] was -6.1% (inactive); in assay [3] it was -41% (inactive); in assay [7] it was 3.99% (inactive); in assay [8], -1.03% (inactive). Besides, the inhibition of aggregation in assay [2] was -21.9% (inactive). Besides, the nuclei count in assay [2] came to 56.2%; in assay [3] it was 101%. Further, in assay [4], the fluorescence slope is -0.577 (inactive). The NADPH fluorescence slope in assay [5] was -5.6e-05 (inactive). For the same molecule, the slope in assay [6] is 0.00342 (inactive).
With `Cc1nc2ccccc2c(=O)n1CC(=O)N1CCOCC1`, the cell count in assay [1] was found to be 558. Also, the inhibition in assay [1] is -17.1% (inactive); in assay [3], 22.8% (inactive); in assay [7] it was 14.1% (inactive); in assay [8], 13.2% (inactive). In addition, in assay [2], the inhibition of aggregation is 11.6% (inactive). Besides, the nuclei count is 78.3% in assay [2] and 89.9% in assay [3]. The fluorescence slope in assay [4] is -0.503 (inactive). In assay [5], the NADPH fluorescence slope was -4.9e-05 (inactive). In assay [6], the slope was 0.00461 (inactive).
As for `CCOCCCNC(=O)Cn1ncc2c(=O)oc3ccccc3c21`, the cell count in assay [1] was 651. Also, the inhibition in assay [1] was -13.4% (inactive); in assay [3] it was -32.1% (inactive); in assay [7], 5.54% (inactive); in assay [8] it was 30.9% (inactive). Besides, the inhibition of aggregation in assay [2] is -20.1% (inactive). Further, the nuclei count in assay [2] was 98.5%; in assay [3], 104%. Besides, the fluorescence slope in assay [4] was -0.586 (inactive). In addition, in assay [5], the NADPH fluorescence slope was -1.8e-05 (inactive). For the same molecule, in assay [6], the slope is 0.00598 (inactive).
With `O=C(Nc1nnc(CCN2CCCCC2)s1)C1CCCCC1`, the cell count in assay [1] worked out at 455. The inhibition was -11.2% (inactive) in assay [1], -31.8% (inactive) in assay [3], 15.1% (inactive) in assay [7] and 16.5% (inactive) in assay [8]. The inhibition of aggregation in assay [2] is 7% (inactive). The figures for the nuclei count in assay [2] and in assay [3] were 113% and 102%, respectively. The fluorescence slope in assay [4] is -0.411 (inactive). Also, the NADPH fluorescence slope in assay [5] is -6e-05 (inactive). In assay [6], the slope is 0.00451 (inactive).
Turning to `Fc1ccc(-c2csc3nnc(SCc4cccnc4)n23)cc1`, in assay [1], the cell count is 376. Moreover, the inhibition in assay [1] was 4.4% (inactive); in assay [3], -30% (inactive); in assay [7], 1.55% (inactive); in assay [8], 20.4% (inactive). The inhibition of aggregation in assay [2] is -9.6% (inactive). For the same molecule, the nuclei count in assay [2] turned out to be 97.5%; in assay [3] it was 116%. For the same molecule, the fluorescence slope in assay [4] is -0.312 (inactive). Moreover, the NADPH fluorescence slope in assay [5] is -2.7e-05 (inactive). The slope in assay [6] was 0.00572 (inactive).

A word on the inhibition: it is the drop in the measured response relative to a control, in per cent.
